# About 4,300 (8.3%) of roughly 52,000 compounds were called active. No stated cut-off is given here; in the data, active means survival mostly below about 52% (no sharp cut-off); inactive means mostly above about 56%. Many of the other results were omitted from the sample, so actives are more common in it than they were.
# System: DeltatarO mutant
# Assay: S. aureus survival, RN4220 and DeltatarO strains – OD600, teichoic acid synthesis inhibitors, primary screen (AID 463173)
# Conditions: S. aureus RN4220 wild type/DeltatarO growth, OD600, 18 h, active compounds read low, screened at 18.75 µg/mL (by protocol)
row,Compound,survival
1,CCCn1cc(S(=O)(=O)c2cc(C)ccc2C)c(=O)c2cc(F)c(N3CCN(CC)CC3)cc21,80% (inactive)
2,Cc1ccc(CCNC(=O)c2ccc3[nH]c(C)c(C)c3c2)cc1,116% (inactive)
3,COc1ccccc1CNC(=O)CSc1ncc2c(n1)-c1ccccc1N(Cc1ccc(C)cc1)S2(=O)=O,64% (inactive)
4,O=C(CNS(=O)(=O)c1cccs1)N1CCN(c2ccccc2F)CC1,51% (inactive)
5,CCN(c1cccc(C)c1)c1ncnc2c1cnn2-c1cccc(Cl)c1,70% (inactive)
6,COC(=O)c1sc(N2C(=O)c3oc4ccccc4c(=O)c3C2c2ccc(O)cc2)nc1C (stereo not drawn),121% (inactive)
7,Cc1ccc(NS(=O)(=O)c2cn(C)c(C)n2)c(Br)c1,69% (inactive)
8,Cc1cccc(OCCCn2c(CCNC(=O)C(C)(C)C)nc3ccccc32)c1,77% (inactive)
9,CCOC(=O)C1CCN(C(c2ccc(C)cc2)c2c(O)cc(C)n(CCOC)c2=O)CC1 (stereo not drawn),76% (inactive)
10,CCc1ccc(N(CC)C(=O)c2cc3c(=O)oc4ccc(C)cc4c3s2)cc1,42% (active)
11,COc1ccc(-c2cc(C(F)(F)F)nc(SCC(=O)NC(C)c3ccccc3)n2)cc1 (stereo not drawn),60% (inactive)
12,COc1ccc(-c2cc(C(=O)Nc3ccc4c(c3)OCO4)no2)cc1OC,65% (inactive)
13,Cc1ccc(NC(=O)CCN2C(=O)c3ccccc3Sc3ncccc32)c(Cl)c1,74% (inactive)
14,N#CCN(CC#N)C(=O)Cc1cccs1,102% (inactive)
15,CCOC(=O)c1ccc(NC(=O)Cn2nc(SC)c(S(=O)(=O)c3ccc(Cl)cc3)c2N)cc1,99% (inactive)
16,COc1ccc(C2=NC(C)(C)N(CC(=O)Nc3ccc(F)c(F)c3)C2=O)cc1,92% (inactive)
17,CC(C)c1ccc(NC(=O)C(C)N(c2ccccc2)S(C)(=O)=O)cc1 (stereo not drawn),65% (inactive)
18,Cc1cc(C)nc(Nc2ccc(O)cc2)n1,91% (inactive)
19,CCOc1ccc(NC(=O)Cn2c(=O)n(Cc3ccc(C(=O)NCc4ccc(C)cc4)cc3)c(=O)c3ccccc32)cc1,75% (inactive)
20,Cc1ccccc1CSc1nc2cccnc2n1Cc1ccc(C(=O)NCCc2cccs2)cc1,47% (active)
21,Cc1ccccc1S(=O)(=O)Cc1ccc(C(=O)N2CCN(c3cccc(Cl)c3)CC2)o1,54% (active)

row,Compound,survival
1,CCOC(=O)c1c(NC(=O)CCCOc2ccc(C)cc2)sc2c1CCC(C)C2 (stereo not drawn),10% (active)
2,CCc1cccc(C)c1NC(=O)Cn1cnc2c1c(=O)n(C)c(=O)n2C,74% (inactive)
3,CC(C)c1c(O)nc(SCCN2CCOCC2)[nH]c1=O,92% (inactive)
4,CC(=O)c1ccc(N2CCN(c3ccc(NC(=O)c4ccc(F)cc4)cc3C(=O)O)CC2)cc1,55% (inactive)
5,COc1ccc(NC(=O)Cn2c(=O)n(Cc3ccco3)c(=O)c3oc4ccccc4c32)cc1Cl,53% (inactive)
6,Cc1coc2cc3oc(=O)c(CCC(=O)NCc4ccc(Cl)cc4)c(C)c3cc12,69% (inactive)
7,COc1ccc(CNC(=O)C(=O)NCC(c2ccc3c(c2)OCO3)N2CCOCC2)cc1 (stereo not drawn),99% (inactive)
8,Cc1nc(N2CCOCC2)c2c(C(=O)N3CCN(c4cc(Cl)ccc4C)CC3)c(C)oc2n1,46% (active)
9,O=C(NCCS(=O)(=O)N1CCN(c2ccc(F)cc2)CC1)C(c1ccccc1)c1ccccc1,113% (inactive)
10,Cc1ccc(NC(=O)Cn2c(=O)n(CC(=O)NCCc3ccccc3)c(=O)c3ccccc32)cc1,89% (inactive)
11,Cc1ccccc1Nc1nn2c(=O)c3ccc(C(=O)NCc4cccs4)cc3nc2s1,72% (inactive)
12,Cc1cccc(N(C)S(=O)(=O)c2ccc3c(c2)NC(=O)CC(=O)N3)c1,86% (inactive)
13,O=C(c1cccnc1)N1CCN(CCN2C(=O)C3C4C=CC(C4)C3C2=O)CC1 (stereo not drawn),89% (inactive)
14,Cc1ccccc1COC(=O)c1nn(-c2ccccc2)nc1N,-1% (active)
15,Cc1cccc(C)c1OCc1nc2c3cnn(-c4ccccc4F)c3ncn2n1,109% (inactive)
16,O=c1c2oc3ccccc3c2n(Cc2ccccc2F)c(=O)n1Cc1ccccc1,46% (active)
17,O=C(CCn1cccn1)Nc1ccc(Br)cc1F,93% (inactive)
18,Cc1ccc(NC(=O)C(C)Sc2nc(=O)cc(N)n2-c2cccc(C)c2)cc1 (stereo not drawn),59% (inactive)
19,CCCCOC(=O)c1ccc(NC(=O)c2ccc3c(c2)CCN3S(C)(=O)=O)cc1,96% (inactive)
20,Cc1cccc(NC(=O)Cn2c(=O)n(CCc3ccccc3)c(=O)c3sc4ccccc4c32)c1,105% (inactive)
21,CC(=O)c1cccc(NC(=O)c2sc(-n3nc(C)c(CCC(C)C)c3C)nc2C)c1,53% (inactive)

row,Compound,survival
1,COc1ccc2c(CNCCc3ccco3)c(C(=O)O)n(Cc3ccccc3)c2c1,101% (inactive)
2,CCOC(=O)Cn1c(=O)oc2cc(S(=O)(=O)N3CCN(c4ccc(F)cc4)CC3)ccc21,117% (inactive)
3,CCC(=O)N(CCC(c1ccccc1)c1ccc2c(c1)OCO2)Cc1ccc(OC(C)C)cc1 (stereo not drawn),0% (active)
4,CCn1ccc2cc(S(=O)(=O)N3CCC(C(=O)NCc4ccc(OC(C)C)cc4)CC3)ccc21,95% (inactive)
5,COc1ccc(-n2c(SCC(=O)NCc3ccc(C)cc3)nc3n[nH]c(C)c3c2=N)cc1,87% (inactive)
6,CCOC(=O)c1cnc2c(ccc3ccccc32)c1Nc1ccc(Cl)cc1,23% (active)
7,COc1cccc(CSc2nc3n(n2)C(c2ccccc2C)C(C(=O)Nc2ccccc2OC)=C(C)N3)c1 (stereo not drawn),69% (inactive)
8,CCOC(=O)c1c(Nc2ccccc2)nnc(-c2ccccc2)c1-c1ccccc1,6% (active)
9,N#Cc1ccccc1NC(=O)c1cccs1,93% (inactive)
10,O=C1CCCc2cc(S(=O)(=O)NCC3CCC(C(=O)NCc4ccccc4Cl)CC3)ccc2N1 (stereo not drawn),71% (inactive)
11,Cc1c(CC(=O)NCCc2ccccc2F)c(=O)oc2cc(O)c(Cl)cc12,59% (inactive)
12,CCc1cc(C(=O)Nc2sc(C)c(CC)c2C#N)no1,35% (active)
13,Cc1ccc(S(=O)(=O)c2nc(-c3ccc(Cl)cc3)oc2N2CCCCCC2)cc1,36% (active)
14,COc1ccc(C2C=C(c3ccccc3)Nc3nc(NS(=O)(=O)c4ccc(C)cc4)nn32)cc1 (stereo not drawn),55% (inactive)
15,CCc1ccccc1NC(=O)CSc1nncn2c1cc1oc(C)cc12,62% (inactive)
16,O=C(Nc1ccc(Cl)c(Cl)c1)N1CCC(c2ccccc2)C1 (stereo not drawn),81% (inactive)
17,CC(C)c1ccc(NC(=O)CCn2c(=O)c3cccn3c3ccccc32)cc1,57% (inactive)
18,CCCCNc1nc2ccccc2c2nc(-c3ccccc3)nn12,-1% (active)
19,O=C(NCc1ccccc1)c1ccc2c(c1)N(Cc1ccccc1F)C(=O)c1ccccc1S2=O (stereo not drawn),92% (inactive)
20,Cc1cccc(C)c1OCCSc1nc2ccccc2n1CC(=O)O,83% (inactive)
21,COc1ccc(OC)c(CCNC(=O)C2CCN(c3ncnc4c3nc3n4CCCCC3)CC2)c1,80% (inactive)

row,Compound,survival
1,CCn1c(=O)c2cc(C(=O)N3CCN(c4cccc(Cl)c4)CC3)sc2c2ccccc21,62% (inactive)
2,O=C(Nc1onc2c1CCCC2)c1ccccc1,105% (inactive)
3,CCN1CCN(c2cc(C)c3cc(NC(=O)/C=C/c4cccc(OC)c4OC)ccc3n2)CC1,43% (active)
4,O=C(c1ccccc1)c1ccc2nc(Nc3cc(Cl)ccc3O)c3nncn3c2c1,118% (inactive)
5,CCOC(=O)Cc1c(C)nc2cc(-c3ccc(C(C)(C)C)cc3)nn2c1C,-4% (active)
6,CC(C)CCNC(=O)CCCn1c(=O)c2cccn2c2ccccc21,68% (inactive)
7,N#Cc1ccc(S(=O)(=O)N2CCNCC2)cc1,98% (inactive)
8,CCc1ccccc1NC(=O)c1ccc2c(c1)N(Cc1cccc(Cl)c1)C(=O)c1ccccc1S2(=O)=O,81% (inactive)
9,O=c1[nH]cnc2scc(-c3ccsc3)c12,104% (inactive)
10,CCC(C)(C)n1nnnc1C(c1ccccc1)N1CCc2ccccc2C1 (stereo not drawn),79% (inactive)
11,Cc1ccc(S(=O)(=O)CCc2nnc(NC(=O)C3CCCN3C(=O)NC3CCCCC3)s2)cc1 (stereo not drawn),72% (inactive)
12,O=C(NCCc1ccccc1)c1ccc(Cn2c(SCc3ccc(F)cc3)nc3cccnc32)cc1,95% (inactive)
13,CCc1ccc2oc(-c3ccc(C)c(NC(=O)/C=C/c4ccco4)c3)nc2c1,83% (inactive)
14,COc1ccc(-c2cc(C(=O)Oc3ccc(C)cc3)c3cc(C)ccc3n2)cc1,22% (active)
15,O=C(CSc1nnc(-c2cccs2)o1)N1c2ccccc2CCc2ccccc21,70% (inactive)
16,Cc1noc(-c2ccc(-c3noc(-c4ccc(F)cc4)n3)cc2)n1,72% (inactive)
17,COc1cc(Cl)c(NC(=O)c2cc(S(=O)(=O)N3CCCCC3)c[nH]2)c(OC)c1,119% (inactive)
18,Cc1ccc(C)c(OCCn2c(C3CC(=O)N(Cc4ccc(F)cc4)C3)nc3ccccc32)c1 (stereo not drawn),0% (active)
19,CC(C)Sc1ncc(Cl)c(C(=O)Nc2nnc(C(C)C)s2)n1,69% (inactive)
20,CN1CCN(Cc2nc(N)nc(Nc3ccccc3)n2)CC1,70% (inactive)
